Reference: PubChem BioAssay (NCI)
About 83,000 compounds went through this panel and 20% of them were active in at least one assay; those are over-represented in the sample as a whole.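 Results are percent growth after 48 hours of single-concentration exposure. 100 means growth as in untreated cells, lower positive values show inhibition; negative values down to -100 show cell death.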 A number with no mark means an inactive call. Calls of active or inactive are those of the source. Rule for the calls: active = growth percent below 10; inactive = the rest.

Key:
Assay in all cases: NCI-60 one-dose screen, 48 h (100 = growth as untreated, 0 = no growth, -100 = all killed)
Conditions in all cases: 10 µM unless noted
EKVX NSCLC = test system: EKVX NSCLC
SN12C renal = test system: SN12C renal
UO-31 renal = test system: UO-31 renal
TK-10 renal = test system: TK-10 renal
ACHN renal = test system: ACHN renal
CAKI-1 renal = test system: CAKI-1 renal
A498 renal = test system: A498 renal
CCRF-CEM leukemia = test system: CCRF-CEM leukemia
MOLT-4 leukemia = test system: MOLT-4 leukemia
SR leukemia = test system: SR leukemia
RPMI-8226 leukemia = test system: RPMI-8226 leukemia
OVCAR-8 ovarian = test system: OVCAR-8 ovarian
OVCAR-5 ovarian = test system: OVCAR-5 ovarian
OVCAR-4 ovarian = test system: OVCAR-4 ovarian
SK-OV-3 ovarian = test system: SK-OV-3 ovarian
IGROV1 ovarian = test system: IGROV1 ovarian
OVCAR-3 ovarian = test system: OVCAR-3 ovarian
HS 578T breast = test system: HS 578T breast
NCI/ADR-RES ovarian = test system: NCI/ADR-RES ovarian
SK-MEL-2 melanoma = test system: SK-MEL-2 melanoma

Row | Structure (SMILES) | growth (EKVX NSCLC) | growth (SN12C renal) | growth (UO-31 renal) | growth (TK-10 renal) | growth (ACHN renal) | growth (CAKI-1 renal) | growth (A498 renal) | growth (CCRF-CEM leukemia) | growth (MOLT-4 leukemia) | growth (SR leukemia) | growth (RPMI-8226 leukemia) | growth (OVCAR-8 ovarian) | growth (OVCAR-5 ovarian) | growth (OVCAR-4 ovarian) | growth (SK-OV-3 ovarian) | growth (IGROV1 ovarian) | growth (OVCAR-3 ovarian) | growth (HS 578T breast) | growth (NCI/ADR-RES ovarian) | growth (SK-MEL-2 melanoma)
1 | CCCCNC(=O)c1ccc(OCC)cc1 | 103% | 103% | 101% | 105% | 109% | 100% | 94.2% | 94.9% | 105% | 104% | 99.1% | 103% | 96.1% | 101% | 98.7% | 108% | 105% | 101% | 100% | 
2 | COC(=O)c1cccc([N+](=O)[O-])c1 |  | 95.2% | 98.2% | 101% | 109% | 108% |  | 104% | 105% | 99% | 102% | 107% | 111% | 130% | 115% | 111% | 108% | 102% | 102% | 94.1%
3 | CC(=O)c1cccc(NS(=O)(=O)c2ccc(C)cc2)c1 |  | 89.1% | 77% | 90.3% | 106% | 81.6% |  | 84% | 73.9% | 36.6% | 86.6% | 90.1% | 92.8% | 79% | 101% | 62.8% | 70.9% | 86.9% | 50.5% | 77.9%
4 | CCCC(OC(C)=O)c1ccc2c(c1)OCO2 (stereo not given) | 117% | 106% | 86.8% | 106% | 111% | 101% | 96.7% | 105% | 107% | 103% | 107% | 99% | 106% | 110% | 105% | 104% | 105% | 99.6% | 104% | 
5 | CN(C)c1ccc(O)c2c1CC1CC3C(N(C)C)C(=O)C(C(N)=O)=C(O)C3(O)C(=O)C1=C2O (stereo not given) |  | 35.6% | 23.6% |  | 35.5% | -3.07% (active) | 26.2% | 44.9% | 79.1% | 24.1% | 20.6% | 38.3% | 63.4% | 57.8% | 45.2% | 38.4% | 46.6% | 48.9% | 66.7% | 17.6%
6 | C=CCC(OC(C)=O)c1ccc(OC)c(OC)c1 (stereo not given) | 107% | 102% | 90.4% | 102% | 99% | 92.3% | 110% | 100% | -29% (active) | 35.3% | 97.1% | 96.7% | 113% | 118% | 126% | 96.6% | 111% |  | 116% | 
7 | O=S(=O)(OCCOS(=O)(=O)c1ccccc1)c1ccccc1 |  | 97.1% | 83.2% | 102% | 105% | 89.8% |  | 92.9% | 93% | 93.7% | 100% | 97% | 111% | 101% | 96.3% | 105% | 94.3% | 108% | 95.5% | 103%
8 | CC(=O)c1cccc(N(C)S(=O)(=O)c2ccc(C)cc2)c1 |  | 103% | 82.2% | 90.4% | 107% | 101% |  | 97.7% | 94.9% | 44.7% | 102% | 101% | 90.7% | 87.7% | 109% | 82.5% | 105% | 102% | 82.4% | 94.2%
9 | OC(CBr)CCBr (stereo not given) |  | 96.8% | 103% | 131% | 100% | 92.4% | 97.5% | 88.2% |  | 78.3% | 98.8% | 99.8% | 106% | 93.5% | 101% | 89.5% | 112% | 103% | 106% | 124%
10 | CCOC(=O)c1ccc(C(C)(C)C)cc1 | 114% | 107% | 89.8% | 103% | 110% | 101% | 114% | 113% | 87.1% | 95.7% | 104% | 103% | 106% | 109% | 104% | 108% | 107% | 114% | 108% | 
11 | CC(=O)c1ccc(C)cc1 | 98.5% | 103% | 75.7% | 105% | 109% | 109% | 94.5% | 108% | 107% | 112% | 113% | 108% | 104% | 112% | 121% | 98.1% | 111% | 94.9% | 106% | 
12 | CC(C)c1ccc(C(=O)OCCCl)cc1 | 102% | 99.3% | 92.6% | 94.6% | 94.5% | 383% | 92.7% | 107% | 100% | 106% | 221% | 94% | 96.5% | 104% | 101% | 109% | 123% | 94.7% | 102% | 
13 | COC(CCCl)c1ccc(Cl)cc1 (stereo not given) |  | 106% | 84.5% | 86.3% | 88.9% | 101% | 109% |  |  | 90.2% | 100% | 96.9% | 96.2% | 108% | 106% | 100% | 109% |  | 98.6% | 83.5%
14 | CC(=O)OC/C(C)=C\CC(C)COC(C)=O (stereo not given) |  | 99.6% | 87.7% | 112% | 96.9% | 96.3% |  | 96.9% | 111% | 83% | 94.2% | 99.8% | 111% | 105% | 101% | 106% | 112% | 100% | 104% | 113%
15 | CS(=O)(=O)c1ccc(/C=C\C(=O)O)cc1 |  | 103% | 83.5% | 101% | 108% | 98.2% | 48.6% | 101% |  | 62.3% | 98.8% | 104% | 105% | 98.2% | 106% |  | 102% | 81.7% | 104% | 109%
16 | CCOC(=O)C(CCC#N)(CCC#N)C(=O)OCC |  | 105% | 95.2% | 102% | 109% | 102% |  | 94.7% | 97.3% | 103% | 96.6% | 104% | 97.8% | 96% | 108% | 126% | 102% | 95.2% | 105% | 112%
17 | ClCC(Cl)C1CCC(Cl)C(Cl)C1 (stereo not given) |  | 104% | 86.3% | 100% | 99.3% | 97.2% |  | 97.5% | 105% | 99.5% | 100% | 95.6% | 105% | 104% | 100% | 117% | 114% | 103% | 104% | 110%
18 | CCCC(=O)c1cccs1 |  | 95.6% | 98% | 101% | 103% | 99.7% |  | 102% | 100% |  | 105% | 107% | 100% | 103% | 103% | 110% | 107% | 95.2% | 101% | 115%
